# Measured values from the supplement of paper PMC8728848.
# This excerpt belongs to a sample that is enriched for the strongest signals.
# What was measured:
# Assay in all cases: glycan array binding signal (z-score within array); higher = stronger binding
# Conditions in all cases: glycan notation: IUPAC condensed, linker removed
# [1] = biological target: Fuc(a1-2)Gal(b1-3)GalNAc(a1-3)[Fuc(a1-2)]Gal(b1-4)Glc
# Outline: (§1)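 Arrays were curated from the Consortium for Functional Glycomics database, 3228 in total, and kept only where the protein sequence was available. Binding is expressed as a within-array Z-score. This score was averaged across arrays of the same protein sequence at different concentrations or buffers and across linkers, and negative values can be read as non-binding.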
# [2] = biological target: Fuc(a1-2)Gal(b1-4)[Fuc(a1-3)]GlcNAc
# Outline: as §1
# [3] = biological target: Fuc(a1-2)[Gal(a1-3)]Gal(b1-3)GalNAc
# Outline: as §1
# [4] = biological target: Fuc(a1-2)[Gal(a1-3)]Gal(b1-3)GlcNAc(b1-2)Man(a1-3)[Fuc(a1-2)[Gal(a1-3)]Gal(b1-3)GlcNAc(b1-2)Man(a1-6)]Man(b1-4)GlcNAc(b1-4)GlcNAc
# Outline: as §1
# [5] = biological target: Fuc(a1-2)[Gal(a1-3)]Gal(b1-3)GlcNAc(b1-2)Man(a1-3)[Fuc(a1-2)[Gal(a1-3)]Gal(b1-3)GlcNAc(b1-2)Man(a1-6)]Man(b1-4)GlcNAc(b1-4)[Fuc(a1-6)]GlcNAc
# Outline: as §1
# [6] = biological target: Fuc(a1-2)[Gal(a1-3)]Gal(b1-4)GlcNAc(b1-2)Man(a1-3)[Fuc(a1-2)[Gal(a1-3)]Gal(b1-4)GlcNAc(b1-2)Man(a1-6)]Man(b1-4)GlcNAc(b1-4)GlcNAc
# Outline: as §1
# [7] = biological target: Fuc(a1-2)[GalNAc(b1-3)]Gal
# Outline: as §1
# [8] = biological target: Fuc(a1-3)[Gal(b1-4)]GlcNAc(b1-3)GalNAc
# Outline: as §1
# [9] = biological target: Fuc(a1-3)[Gal(b1-4)]GlcNAc(b1-6)[Gal(b1-3)GlcNAc(b1-3)]Gal(b1-4)Glc
# Outline: as §1
# Gal(a1-2)Gal = biological target: Gal(a1-2)Gal
# Outline: as §1
# [10] = biological target: Gal(a1-3)Fuc(a1-2)Gal(b1-4)GlcNAc(b1-3)[Gal(a1-3)Fuc(a1-2)Gal(b1-4)GlcNAc(b1-6)]GalNAc
# Outline: as §1
# [11] = biological target: Gal(a1-3)Gal(b1-3)GlcNAc(b1-2)Man
# Outline: as §1
# Gal(a1-3)Gal(b1-4)GlcNAc = biological target: Gal(a1-3)Gal(b1-4)GlcNAc
# Outline: as §1
# [12] = biological target: Gal(a1-3)Gal(b1-4)GlcNAc(b1-2)Man(a1-3)[Gal(a1-3)Gal(b1-4)GlcNAc(b1-2)Man(a1-6)]Man(b1-4)GlcNAc(b1-4)GlcNAc
# Outline: as §1
# [13] = biological target: Gal(a1-3)Gal(b1-4)[Fuc(a1-3)]GlcNAc
# Outline: as §1
# [14] = biological target: Gal(a1-3)[Gal(a1-4)]Gal(b1-4)GlcNAc
# Outline: as §1
# [15] = biological target: Gal(a1-4)Gal(b1-3)GlcNAc(b1-2)Man(a1-3)[Gal(a1-4)Gal(b1-3)GlcNAc(b1-2)Man(a1-6)]Man(b1-4)GlcNAc(b1-4)GlcNAc
# Outline: as §1
# [16] = biological target: Gal(a1-4)Gal(b1-4)GlcNAc(b1-2)Man(a1-3)[Gal(a1-4)Gal(b1-4)GlcNAc(b1-2)Man(a1-6)]Man(b1-4)GlcNAc(b1-4)GlcNAc
# Outline: as §1
# Gal(a1-4)GlcNAc = biological target: Gal(a1-4)GlcNAc
# Outline: as §1
# [17] = biological target: Gal(b1-3)GalNAc(a1-3)[Fuc(a1-2)]Gal(b1-4)GlcNAc
# Outline: as §1
# [18] = biological target: Gal(b1-3)GlcNAc(a1-6)Gal(b1-4)GlcNAc
# Outline: as §1
# Gal(b1-3)GlcNAc(b1-2)Man = biological target: Gal(b1-3)GlcNAc(b1-2)Man
# Outline: as §1
# [19] = biological target: Gal(b1-3)GlcNAc(b1-2)[Gal(b1-3)GlcNAc(b1-6)]Man(a1-6)[Gal(b1-3)GlcNAc(b1-2)Man(a1-3)]Man(b1-4)GlcNAc(b1-4)GlcNAc
# Outline: as §1
# [20] = biological target: Gal(b1-3)GlcNAc(b1-3)Gal(b1-4)GlcNAc
# Outline: as §1
# [21] = biological target: Gal(b1-3)GlcNAc(b1-3)Gal(b1-4)GlcNAc(b1-6)[Gal(b1-3)GlcNAc(b1-3)]Gal(b1-4)Glc
# Outline: as §1
# [22] = biological target: Gal(b1-3)GlcNAc(b1-3)Gal(b1-4)[Fuc(a1-3)]GlcNAc
# Outline: as §1
# [23] = biological target: Gal(b1-4)GlcNAc(b1-2)Man(a1-3)[Gal(b1-4)GlcNAc(b1-2)Man(a1-6)][Gal(b1-4)GlcNAc(b1-4)]Man(b1-4)GlcNAc(b1-4)[Fuc(a1-6)]GlcNAc
# Outline: as §1
# [24] = biological target: Gal(b1-4)GlcNAc(b1-2)Man(a1-3)[GlcNAc(b1-4)][Gal(b1-4)GlcNAc(b1-2)Man(a1-6)]Man(b1-4)GlcNAc(b1-4)GlcNAc
# Outline: as §1
# [25] = biological target: Gal(b1-4)GlcNAc(b1-2)Man(a1-6)Man(b1-4)GlcNAc(b1-4)GlcNAc
# Outline: as §1
# [26] = biological target: Gal(b1-4)GlcNAc(b1-3)Gal(b1-4)GlcNAc(b1-3)Gal(b1-4)GlcNAc(b1-3)Gal(b1-4)GlcNAc(b1-3)Gal(b1-4)GlcNAc(b1-3)Gal(b1-4)GlcNAc(b1-2)Man(a1-3)[Gal(b1-4)GlcNAc(b1-3)Gal(b1-4)GlcNAc(b1-3)Gal(b1-4)GlcNAc(b1-3)Gal(b1-4)GlcNAc(b1-3)Gal(b1-4)GlcNAc(b1-3)Gal(b1-4)GlcNAc(b1-2)Man(a1-6)]Man(b1-4)GlcNAc(b1-4)GlcNAc
# Outline: as §1
# Gal3S(b1-4)Glc = biological target: Gal3S(b1-4)Glc
# Outline: as §1
# Gal3S(b1-4)GlcNAc = biological target: Gal3S(b1-4)GlcNAc
# Outline: as §1
# [27] = biological target: GalNAc(a1-3)GalNAc(b1-3)Gal(a1-4)Gal(b1-4)Glc
# Outline: as §1
# GalNAc3S(b1-4)GlcNAc = biological target: GalNAc3S(b1-4)GlcNAc
# Outline: as §1
# [28] = biological target: GlcNAc(a1-4)Gal(b1-4)GlcNAc
# Outline: as §1
# [29] = biological target: GlcNAc(b1-2)[GlcNAc(b1-4)]Man(a1-3)[GlcNAc(b1-4)][GlcNAc(b1-2)[GlcNAc(b1-6)]Man(a1-6)]Man(b1-4)GlcNAc(b1-4)GlcNAc
# Outline: as §1
# [30] = biological target: GlcNAc(b1-2)[GlcNAc(b1-4)]Man(a1-3)[GlcNAc(b1-4)][GlcNAc(b1-2)[GlcNAc(b1-6)]Man(a1-6)]Man(b1-4)GlcNAc(b1-4)[Fuc(a1-6)]GlcNAc
# Outline: as §1
# [31] = biological target: GlcNAc(b1-3)Gal(b1-4)GlcNAc
# Outline: as §1
# [32] = biological target: GlcNAc(b1-3)Gal(b1-4)GlcNAc(b1-3)Gal(b1-4)GlcNAc(b1-2)Man(a1-3)[GlcNAc(b1-3)Gal(b1-4)GlcNAc(b1-3)Gal(b1-4)GlcNAc(b1-2)Man(a1-6)]Man(b1-4)GlcNAc(b1-4)GlcNAc
# Outline: as §1
# [33] = biological target: GlcNAc(b1-3)Gal(b1-4)GlcNAc(b1-3)GalNAc
# Outline: as §1
# [34] = biological target: GlcNAc(b1-3)[GlcNAc(b1-4)][GlcNAc(b1-6)]GlcNAc
# Outline: as §1
# [35] = biological target: GlcNAc(b1-3)[GlcNAc(b1-6)]GalNAc
# Outline: as §1
# [36] = biological target: Neu5Ac(a2-3)Gal(b1-3)GlcNAc(b1-2)Man(a1-3)[GlcNAc(b1-4)][Neu5Ac(a2-3)Gal(b1-3)GlcNAc(b1-2)Man(a1-6)]Man(b1-4)GlcNAc(b1-4)GlcNAc
# Outline: as §1
# [37] = biological target: Neu5Ac(a2-3)Gal(b1-4)GlcNAc(b1-2)Man
# Outline: as §1
# [38] = biological target: Neu5Ac(a2-3)Gal(b1-4)GlcNAc(b1-2)Man(a1-3)[Neu5Ac(a2-3)Gal(b1-4)GlcNAc(b1-2)Man(a1-6)]Man(b1-4)GlcNAc(b1-4)[Fuc(a1-6)]GlcNAc
# Outline: as §1
# [39] = biological target: Neu5Ac(a2-3)Gal(b1-4)GlcNAc(b1-3)Gal(b1-4)GlcNAc(b1-2)Man(a1-3)[Neu5Ac(a2-3)Gal(b1-4)GlcNAc(b1-3)Gal(b1-4)GlcNAc(b1-2)Man(a1-6)]Man(b1-4)GlcNAc(b1-4)GlcNAc
# Outline: as §1
# [40] = biological target: Neu5Ac(a2-3)Gal(b1-4)GlcNAc(b1-6)[Gal(b1-3)]GalNAc
# Outline: as §1
# [41] = biological target: Neu5Ac(a2-3)Gal(b1-4)GlcNAc(b1-6)[Neu5Ac(a2-3)Gal(b1-3)]GalNAc
# Outline: as §1
# [42] = biological target: Neu5Ac(a2-3)Gal(b1-4)[Fuc(a1-3)]GlcNAc(b1-2)Man
# Outline: as §1
# [43] = biological target: Neu5Ac(a2-3)GalNAc(b1-4)GlcNAc
# Outline: as §1
# [44] = biological target: Neu5Ac(a2-6)GlcNAc(b1-4)GlcNAc(b1-4)GlcNAc
# Outline: as §1
# [45] = biological target: Neu5Ac(a2-8)Neu5Ac(a2-8)Neu5Ac
# Outline: as §1
# [46] = biological target: Neu5Ac9Ac(a2-3)Gal(b1-4)GlcNAc
# Outline: as §1
binder,measurement,setting,value
GSL-I-B4 (Griffonia simplicifolia) (protein) NFWSDVEDSIIFQGDANTTAGTLQLCKTNQYGTPLQWSAGRALYSDPVQLWDNKTESVASFYTEFTFFLKITGNGPADGLAFFLAPPDSDVKDAGEYLGLFNKSTATQPSKNQVVAVEFDTWTNPNFPEPSYRHIGINVNSIVSVATKRWEDSDIFSGKIATARISYDGSAEILTVVLSYPDGSDYILSHSVDMRQNLPESVRVGISASTGNNQFLTVYILSWRFSSNLQSTSVKAAMEPEITRTVV,glycan array binding signal (z-score),[1],-0.132
same,glycan array binding signal (z-score),[2],-0.131
same,glycan array binding signal (z-score),[3],0.853
same,glycan array binding signal (z-score),[4],1.74
same,glycan array binding signal (z-score),[5],0.077
same,glycan array binding signal (z-score),[6],3.69
same,glycan array binding signal (z-score),[7],-0.12
same,glycan array binding signal (z-score),[8],-0.197
same,glycan array binding signal (z-score),[9],-0.155
same,glycan array binding signal (z-score),Gal(a1-2)Gal,5.94
same,glycan array binding signal (z-score),[10],1.98
same,glycan array binding signal (z-score),[11],1.88
same,glycan array binding signal (z-score),Gal(a1-3)Gal(b1-4)GlcNAc,2
same,glycan array binding signal (z-score),[12],7.78
same,glycan array binding signal (z-score),[13],6.03
same,glycan array binding signal (z-score),[14],1.71
same,glycan array binding signal (z-score),[15],5.37
same,glycan array binding signal (z-score),[16],1.52
same,glycan array binding signal (z-score),Gal(a1-4)GlcNAc,13.8
same,glycan array binding signal (z-score),[17],-0.212
same,glycan array binding signal (z-score),[18],-0.155
same,glycan array binding signal (z-score),Gal(b1-3)GlcNAc(b1-2)Man,-0.171
same,glycan array binding signal (z-score),[19],-0.138
same,glycan array binding signal (z-score),[20],-0.228
same,glycan array binding signal (z-score),[21],-0.187
same,glycan array binding signal (z-score),[22],-0.177
same,glycan array binding signal (z-score),[23],-0.172
same,glycan array binding signal (z-score),[24],-0.15
same,glycan array binding signal (z-score),[25],-0.205
same,glycan array binding signal (z-score),[26],-0.133
same,glycan array binding signal (z-score),Gal3S(b1-4)Glc,-0.151
same,glycan array binding signal (z-score),Gal3S(b1-4)GlcNAc,-0.174
same,glycan array binding signal (z-score),[27],-0.156
same,glycan array binding signal (z-score),GalNAc3S(b1-4)GlcNAc,-0.159
same,glycan array binding signal (z-score),[28],-0.12
same,glycan array binding signal (z-score),[29],-0.089
same,glycan array binding signal (z-score),[30],-0.062
same,glycan array binding signal (z-score),[31],-0.186
same,glycan array binding signal (z-score),[32],0.066
same,glycan array binding signal (z-score),[33],-0.208
same,glycan array binding signal (z-score),[34],-0.144
same,glycan array binding signal (z-score),[35],-0.161
same,glycan array binding signal (z-score),[36],-0.151
same,glycan array binding signal (z-score),[37],-0.197
same,glycan array binding signal (z-score),[38],-0.214
same,glycan array binding signal (z-score),[39],0.149
same,glycan array binding signal (z-score),[40],-0.23
same,glycan array binding signal (z-score),[41],-0.212
same,glycan array binding signal (z-score),[42],-0.187
same,glycan array binding signal (z-score),[43],-0.157
same,glycan array binding signal (z-score),[44],-0.169
same,glycan array binding signal (z-score),[45],-0.144
same,glycan array binding signal (z-score),[46],-0.134
